For eight compounds, outcome and Potency results are on record in PubChem BioAssay (Tox21).

Assay [1] is described as follows: qHTS assay to identify small molecule agonists of the sonic hedgehog signaling (Shh) pathway (AID 1259368; calls by dose curve;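 further: NIH/3T3-derived 3T3Gli1-Luc cells carrying a stable Gli1-driven firefly luciferase reporter; series mostly up to about 92 µM; nearly all actives have a fitted effect of over 15% in size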). The essentials:
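A Gli1 transcriptional response element controlled firefly luciferase in 3T3Gli1-Luc cells. Compounds and a positive control were added 4 hr after plating, and cells were incubated a further 24 hr at 37 C before luminescence detection.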
A general note: Quantitative high-throughput screening tests each substance at several concentrations.

A short description of assay [2]: qHTS assay to identify small molecule antagonists of the sonic hedgehog signaling (Shh) pathway (AID 1259369; calls by dose curve; further: nearly all actives have a fitted effect of over 45% in size). The method, boiled down:
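For antagonist detection, the reporter line received test compounds together with conditioned medium, incubated 24hr at 37 C, 5% CO2, then luminescence was recorded following 30min room-temperature luciferase reagent incubation.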

In assay [3] the target is Estrogen receptor beta (Homo sapiens) (UniProt Q92731). As to the kind of experiment: qHTS assay to identify small molecule agonists of the estrogen receptor beta (ER-beta) signaling pathway (AID 1259377; active means well fitted activation curve with a large enough effect in the signal ratio in the repeat runs, not every such curve was filed as active; the % refers to the signal ratio; further: potency means the concentration at half of the fitted maximal effect). The method, boiled down: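 Read-out: beta-lactamase FRET fluorescence. Cell line: ER-beta-UAS-bla HEK293T in 2% charcoal-stripped FBS. Exposure: 16 hr at 37C. Substrate step: 2 h at room temperature.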
Sequence of Estrogen receptor beta (Homo sapiens) (Q92731 whole entry, looked up): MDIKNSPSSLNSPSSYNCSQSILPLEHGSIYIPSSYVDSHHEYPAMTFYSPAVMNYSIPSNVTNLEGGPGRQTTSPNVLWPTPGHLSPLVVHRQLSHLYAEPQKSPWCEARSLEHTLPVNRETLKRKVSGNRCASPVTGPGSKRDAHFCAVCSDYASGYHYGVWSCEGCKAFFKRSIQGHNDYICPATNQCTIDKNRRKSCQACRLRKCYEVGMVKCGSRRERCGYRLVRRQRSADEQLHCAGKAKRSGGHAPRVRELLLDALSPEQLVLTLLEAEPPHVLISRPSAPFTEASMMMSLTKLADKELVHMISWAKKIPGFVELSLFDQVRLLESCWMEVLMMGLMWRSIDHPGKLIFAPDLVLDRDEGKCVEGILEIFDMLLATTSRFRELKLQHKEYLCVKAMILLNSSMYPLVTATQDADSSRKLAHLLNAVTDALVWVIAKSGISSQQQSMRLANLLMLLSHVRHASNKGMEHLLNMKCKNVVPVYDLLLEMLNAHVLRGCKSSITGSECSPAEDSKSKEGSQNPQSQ

Assay [4] shares this target. As to the kind of experiment: qHTS assay to identify small molecule antagonists of the estrogen receptor beta (ER-beta) signaling pathway (AID 1259378; active means well fitted inhibition curve with a large enough effect in the signal ratio in the repeat runs, not every such curve was filed as active; the % refers to the signal ratio). The essentials: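 ER-beta-UAS-bla HEK293T cells in 2% charcoal-stripped FBS medium treated with compound plus 1nM final 17-beta-estradiol for 16 hr at 37C. Beta-lactamase reporter read by FRET substrate fluorescence after 2 hours at room temperature.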

Assay [5] is described as follows: qHTS assay to identify small molecule agonists of the androgen receptor (AR) signaling pathway in the presence of an antagonist - cell viability counter screen (AID 1259379).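 Further: MDA-kb2 human breast cancer cells carrying an MMTV luciferase reporter; series mostly up to about 92 µM; nearly all actives have a fitted effect of over 25% in size.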 The method, boiled down: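 Seed MDA-kb2 at 3,000 cells/well; incubate 5 hr, 37C, 0% CO2. Add nilutamide to 3.0uM final, then pin compounds at 15 concentrations. Incubate 16 hr. Add CellTiter-Fluor at 15 hr, read fluorescence after 1 hr.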

Assay [6] is described as follows: qHTS assay to identify small molecule agonists of the estrogen receptor beta (ER-beta) signaling pathway - cell viability counter screen (AID 1259380). Further: nearly all actives have a fitted effect of over 30% in size. The method, boiled down:
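CellTiter-Glo read, 30 min RT, same wells as bla assay; cells ER-beta-UAS-bla HEK293T; 16 hr compound, 37C; medium 2% charcoal-stripped FBS.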

The nature of assay [7]: qHTS assay to identify small molecule antagonists of the estrogen receptor beta (ER-beta) signaling pathway - cell viability counter screen (AID 1259382). Further: series mostly up to about 92 µM; nearly all actives have a fitted effect of over 55% in size. The method, boiled down: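 In this multiplexed counter screen, cells were seeded at 2,000 per well in medium with 2% charcoal-stripped FBS and incubated 6 hr before compound and 1nM final E2 were added. Sixteen hours later, ATP-based luminescence reported viability.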

Assay [8] has as its target Estrogen receptor (Homo sapiens) (UniProt P03372). As to the kind of experiment: qHTS assay to identify small molecule agonists of the estrogen receptor alpha (ER-alpha) signaling pathway in the presence of an antagonist (AID 1259383; calls by dose curve; further: nearly all actives have a fitted effect of over 15% in size; further: potency means the concentration at half of the fitted maximal effect; on activation: top concentration of the series differs between compounds). The essentials:
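Stably transfected VM7Luc4E2 reporter cells, kept 5 days in charcoal-stripped serum, received ICI-182,780 at 10.0nM final before compound addition. Following 22hr incubation at 37C and 5% CO2, luciferase signal was read by luminescence.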

Assay [9] is described as follows: qHTS assay to identify small molecule agonists or antagonists of the thyroid stimulating hormone receptor (TSHR) signaling pathway - wild type cell line counter screen (AID 1259384; calls by dose curve). The method, boiled down: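 Wild-type Hek293 cells, 800/well, 18 h at 37C, then compound with Ro20-1724 for 30 min RT. cAMP by HTRF (cAMP-d2/anti-cAMP cryptate), 1 h RT, fluorescence read. 15 concentrations, triplicates.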

For assay [10], the target named is Thyrotropin receptor (Homo sapiens) (UniProt P16473). Briefly: qHTS assay to identify small molecule antagonists of the thyroid stimulating hormone receptor (TSHR) signaling pathway (AID 1259385; calls by dose curve; further: nearly all actives have a fitted effect of over 20% in size). The essentials: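 TSHR-HEK293 cells (800/well) plated 18 h, then compounds with Ro20-1724 and TSH at 1.5 ng/mL final, 30 min at room temperature. cAMP quantified by HTRF (cAMP-d2/anti-cAMP-cryptate, 1 h); 15 concentrations in triplicate.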
Sequence of Thyrotropin receptor (Homo sapiens) (P16473 whole entry, looked up): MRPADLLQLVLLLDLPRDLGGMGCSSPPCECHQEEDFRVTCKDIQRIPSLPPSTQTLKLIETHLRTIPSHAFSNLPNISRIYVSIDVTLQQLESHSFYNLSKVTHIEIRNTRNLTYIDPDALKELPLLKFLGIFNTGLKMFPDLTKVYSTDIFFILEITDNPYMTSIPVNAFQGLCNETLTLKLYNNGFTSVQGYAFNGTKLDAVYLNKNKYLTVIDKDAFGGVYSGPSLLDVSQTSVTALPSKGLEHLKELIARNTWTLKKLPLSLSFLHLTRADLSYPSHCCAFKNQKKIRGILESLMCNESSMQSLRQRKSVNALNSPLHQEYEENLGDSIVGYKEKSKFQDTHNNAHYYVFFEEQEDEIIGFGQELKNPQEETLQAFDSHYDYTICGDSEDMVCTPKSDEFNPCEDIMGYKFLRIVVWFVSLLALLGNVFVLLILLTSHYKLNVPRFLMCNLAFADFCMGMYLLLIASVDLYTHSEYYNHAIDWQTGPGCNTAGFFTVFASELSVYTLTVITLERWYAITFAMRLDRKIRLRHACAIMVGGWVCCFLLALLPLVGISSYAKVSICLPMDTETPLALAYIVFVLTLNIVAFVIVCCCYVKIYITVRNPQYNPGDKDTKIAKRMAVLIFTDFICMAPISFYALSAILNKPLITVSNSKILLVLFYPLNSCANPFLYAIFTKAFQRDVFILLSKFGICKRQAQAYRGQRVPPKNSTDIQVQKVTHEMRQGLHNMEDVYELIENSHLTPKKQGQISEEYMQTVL

A short description of assay [11]: qHTS assay to identify small molecule agonists of the estrogen receptor alpha (ER-alpha) signaling pathway in the presence of an antagonist - cell viability counter screen (AID 1259386).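 Further: series mostly up to about 92 µM; cells exposed to compounds for 22 h at 37 °C before the viability read; nearly all actives have a fitted effect of over 30% in size.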 The method, boiled down: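 Viability counter screen using VM7Luc4E2 (full-length ER-alpha, four ERE-luciferase). The cells were treated with compounds alongside ICI-182,780 10.0nM for 22hr, and live-cell protease fluorescence was quantified with CellTiter-Fluor.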

The target in assay [12] is Progesterone receptor (Homo sapiens) (UniProt P06401). As to the kind of experiment: qHTS assay to identify small molecule agonists of the progesterone receptor (PR) signaling pathway (AID 1346784; calls by dose curve; further: nearly all actives have a fitted effect of over 30% in size). The method, boiled down: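 Compounds were tested for PR agonism in HEK 293T cells bearing a beta-lactamase gene under UAS control. Treatment lasted 16 hr at 37C; signal came from fluorescence of a FRET substrate.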
Sequence of Progesterone receptor (Homo sapiens) (P06401 whole entry, looked up): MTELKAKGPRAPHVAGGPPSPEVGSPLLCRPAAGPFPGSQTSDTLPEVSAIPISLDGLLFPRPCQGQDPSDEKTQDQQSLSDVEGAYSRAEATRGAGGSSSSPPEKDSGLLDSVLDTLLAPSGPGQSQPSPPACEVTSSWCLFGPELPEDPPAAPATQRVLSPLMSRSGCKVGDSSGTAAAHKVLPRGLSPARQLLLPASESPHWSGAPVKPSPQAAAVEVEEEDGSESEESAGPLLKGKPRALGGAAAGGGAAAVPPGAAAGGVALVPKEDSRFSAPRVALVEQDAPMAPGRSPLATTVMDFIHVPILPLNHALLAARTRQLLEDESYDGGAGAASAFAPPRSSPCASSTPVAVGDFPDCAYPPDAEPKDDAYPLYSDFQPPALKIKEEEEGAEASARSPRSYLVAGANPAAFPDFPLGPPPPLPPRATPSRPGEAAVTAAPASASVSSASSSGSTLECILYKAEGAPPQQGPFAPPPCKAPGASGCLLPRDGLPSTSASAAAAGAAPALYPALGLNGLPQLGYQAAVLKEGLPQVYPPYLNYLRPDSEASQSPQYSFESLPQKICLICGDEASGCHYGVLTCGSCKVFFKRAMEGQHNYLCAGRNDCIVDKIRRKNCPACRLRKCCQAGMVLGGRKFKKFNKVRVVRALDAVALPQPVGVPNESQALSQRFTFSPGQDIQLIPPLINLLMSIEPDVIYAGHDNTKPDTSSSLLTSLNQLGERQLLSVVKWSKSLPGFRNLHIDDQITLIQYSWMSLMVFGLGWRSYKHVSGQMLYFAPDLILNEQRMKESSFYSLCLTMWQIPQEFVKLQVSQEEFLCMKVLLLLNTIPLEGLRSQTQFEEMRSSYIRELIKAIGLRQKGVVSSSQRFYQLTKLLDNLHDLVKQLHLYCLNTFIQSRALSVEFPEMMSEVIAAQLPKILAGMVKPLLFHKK

The target is the same in assay [13]. As to the kind of experiment: qHTS assay to identify small molecule antagonists of the progesterone receptor (PR) signaling pathway (AID 1346795; active means well fitted inhibition curve with a large enough effect in the signal ratio in the repeat runs, not every such curve was filed as active; the % refers to the signal ratio). The method, boiled down:
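In HEK293T cells bearing the PR-UAS-bla reporter, compound effects on promegestone-driven (1 nM) beta-lactamase expression are assessed after 16 hr using a fluorescent FRET substrate incubated 2 hr at room temperature.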

Assay [14] in a line: qHTS assay to identify small molecule antagonists of the progesterone receptor (PR) signaling pathway - cell viability counter screen (AID 1346798). Further: series mostly up to about 92 µM; nearly all actives have a fitted effect of over 50% in size. The essentials: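 Following a 4 hr attachment, PR-UAS-bla HEK293T cells in charcoal-stripped FBS medium were exposed to compounds with R5020 for 16 hr; CellTiter-Glo was added and luminescence read after 30 min at room temperature.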

Assay [15] can be described thus: qHTS assay to identify small molecule agonists of the progesterone receptor (PR) signaling pathway - cell viability counter screen (AID 1346799; calls by dose curve; further: nearly all actives have a fitted effect of over 45% in size). The method, boiled down: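 Here, 3,000 PR-UAS-bla HEK293T cells per well were treated with compounds for 16 hr after a 6 hr preincubation at 37C and 5% CO2; cell viability is the CellTiter-Glo luminescence signal.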
The nature of assay [16]: qHTS assay to identify small molecule antagonists of the TGF-beta/Smad signaling pathway - cell viability counter screen (AID 1346824). Further: nearly all actives have a fitted effect of over 50% in size. The method, boiled down: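 SBE-bla HEK 293T cells, incubated overnight, then compound plus 0.25 ng/mL TGF-beta1 (stock added) for 5 hr at 37 C. Viability was read in the same wells by CellTiter-Glo luminescence after 30 min at room temperature.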

The nature of assay [17]: qHTS assay to identify small molecule agonists of the TGF-beta/Smad signaling pathway - cell viability counter screen (AID 1346829). Further: top concentration of the series differs between compounds; nearly all actives have a fitted effect of over 45% in size. The essentials:
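Here the cytotoxicity of library compounds is measured in SBE-bla HEK 293T cells treated for 5 hr, using CellTiter-Glo added to wells already read for the beta-lactamase reporter.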

Assay [18] in a line: qHTS assay to identify small molecule agonists of the TGF-beta/Smad signaling pathway (AID 1346859; active means well fitted activation curve with a large enough effect in the signal ratio in the repeat runs, not every such curve was filed as active; the % refers to the signal ratio; further: series mostly up to about 77 µM). The essentials:
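Each well held 4,000 SBE-bla HEK 293T cells incubated overnight before compound addition; 5 hr later the cleavable FRET substrate went on for 2 hr at room temperature, and fluorescence was read at two emissions.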

The target in assay [19] is Thyrotropin-releasing hormone receptor (Homo sapiens) (UniProt P34981). Briefly: qHTS assay to identify small molecule antagonists of the thyrotropin-releasing hormone receptor (TRHR) signaling pathway (AID 1346877; active means well fitted inhibition curve with a large enough effect in the repeat runs, not every such curve was filed as active; further: series mostly up to about 51 µM). The essentials: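 Following an 18 h incubation at 37 °C and a 2 h calcium dye load, TRHR-HEK293 cells were exposed to compound (5 min, room temperature) and challenged with TRH, 1 nM final.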
Sequence of Thyrotropin-releasing hormone receptor (Homo sapiens) (P34981 whole entry, looked up): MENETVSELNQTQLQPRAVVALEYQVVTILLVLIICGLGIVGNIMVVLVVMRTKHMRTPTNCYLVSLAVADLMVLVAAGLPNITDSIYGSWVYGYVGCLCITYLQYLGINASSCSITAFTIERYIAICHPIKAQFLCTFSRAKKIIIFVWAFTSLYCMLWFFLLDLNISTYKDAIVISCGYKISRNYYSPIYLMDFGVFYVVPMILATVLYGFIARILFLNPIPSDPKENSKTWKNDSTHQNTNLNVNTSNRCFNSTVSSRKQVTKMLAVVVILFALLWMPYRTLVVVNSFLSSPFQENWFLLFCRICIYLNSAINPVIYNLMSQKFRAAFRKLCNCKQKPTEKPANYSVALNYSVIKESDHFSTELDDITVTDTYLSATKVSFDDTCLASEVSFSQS

The target in assay [20] is Androgen receptor (Homo sapiens) (UniProt P10275). Briefly: qHTS assay to identify small molecule agonists of the androgen receptor (AR) signaling pathway in the presence of an antagonist (AID 1259381; calls by dose curve; further: nearly all actives have a fitted effect of over 15% in size). The method, boiled down:
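Test compounds at 15 concentrations were incubated for 16hr with MDA-kb2 reporter cells in presence of 3.0uM nilutamide (final). Signal: ONE-Glo luciferase luminescence.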

Molecules are shown by their SMILES. Results filed as inconclusive are left out. Some structures have more than one record in an assay (separate samples or runs), and their calls can disagree. Active and inactive are the calls of the source. Unless noted, the call rests on the fitted dose curve; in most records, active means well fitted curve in the direction sought with a large enough effect in the repeat runs; inconclusive means weak or mixed curves; inactive means no such curve, though single readings can be large; an effect the other way counts as inactive or inconclusive.

Sequence of Androgen receptor (Homo sapiens) (P10275 whole entry, looked up): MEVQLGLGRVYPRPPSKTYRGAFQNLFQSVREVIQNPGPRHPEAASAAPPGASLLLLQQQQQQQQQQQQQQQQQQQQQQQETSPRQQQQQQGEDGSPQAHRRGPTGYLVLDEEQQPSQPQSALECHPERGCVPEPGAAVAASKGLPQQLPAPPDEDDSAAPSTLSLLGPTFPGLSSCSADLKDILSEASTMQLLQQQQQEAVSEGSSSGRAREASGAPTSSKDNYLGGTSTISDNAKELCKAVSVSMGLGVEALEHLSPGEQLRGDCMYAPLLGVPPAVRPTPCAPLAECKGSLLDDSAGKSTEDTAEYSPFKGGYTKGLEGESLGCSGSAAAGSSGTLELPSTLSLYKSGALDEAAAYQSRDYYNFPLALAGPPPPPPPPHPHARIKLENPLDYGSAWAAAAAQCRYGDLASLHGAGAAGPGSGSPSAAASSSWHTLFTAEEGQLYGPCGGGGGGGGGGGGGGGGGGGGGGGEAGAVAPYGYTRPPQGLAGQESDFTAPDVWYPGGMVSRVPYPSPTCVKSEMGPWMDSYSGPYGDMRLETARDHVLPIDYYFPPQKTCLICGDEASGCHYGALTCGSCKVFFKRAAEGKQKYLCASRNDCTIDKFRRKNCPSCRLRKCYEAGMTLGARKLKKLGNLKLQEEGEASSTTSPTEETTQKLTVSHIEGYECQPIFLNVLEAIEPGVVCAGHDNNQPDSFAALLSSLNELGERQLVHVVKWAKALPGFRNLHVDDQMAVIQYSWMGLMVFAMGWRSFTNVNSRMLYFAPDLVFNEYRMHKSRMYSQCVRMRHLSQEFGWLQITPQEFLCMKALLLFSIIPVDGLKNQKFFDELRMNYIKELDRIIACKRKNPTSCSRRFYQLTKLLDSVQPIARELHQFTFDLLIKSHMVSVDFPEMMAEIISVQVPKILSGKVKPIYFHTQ
Sequence of Estrogen receptor (Homo sapiens) (P03372 whole entry, looked up): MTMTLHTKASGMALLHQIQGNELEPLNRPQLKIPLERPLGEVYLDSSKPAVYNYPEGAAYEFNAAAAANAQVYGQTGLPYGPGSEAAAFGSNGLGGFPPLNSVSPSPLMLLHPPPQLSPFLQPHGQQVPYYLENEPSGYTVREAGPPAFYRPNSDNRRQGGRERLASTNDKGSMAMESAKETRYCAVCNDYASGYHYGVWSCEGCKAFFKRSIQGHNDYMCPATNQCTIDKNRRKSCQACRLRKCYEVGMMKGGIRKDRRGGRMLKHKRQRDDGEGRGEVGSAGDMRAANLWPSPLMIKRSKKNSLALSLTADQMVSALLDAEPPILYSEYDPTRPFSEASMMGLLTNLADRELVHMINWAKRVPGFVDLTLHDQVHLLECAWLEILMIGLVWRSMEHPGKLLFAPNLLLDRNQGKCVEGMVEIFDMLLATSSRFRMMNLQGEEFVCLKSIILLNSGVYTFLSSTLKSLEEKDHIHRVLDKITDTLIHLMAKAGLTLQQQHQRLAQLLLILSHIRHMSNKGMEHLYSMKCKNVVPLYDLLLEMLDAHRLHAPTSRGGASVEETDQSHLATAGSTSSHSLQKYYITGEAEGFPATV

In the case of `CC(=O)OCCOC(C)=O`, the result in assay [1], in assay [7], in assay [9], in assay [10], in assay [14] and in assay [15] was inactive. Further, the call in assay [16], in assay [17], in assay [18] and in [19] was inactive. Also, the Potency entry in assay [2], in assay [3], in [4], in assay [5], in [6] and in [8] was “inactive” throughout. For the same compound, the Potency entry in assay [11], in assay [12] and in [13] was “inactive” in each case.

`C=Cc1ccc(C)cc1`: the compound was called inactive in assay [1], in assay [7], in assay [9], in [10], in [14] and in assay [15]. The outcome in [16], in assay [17], in assay [18] and in assay [19] was inactive. Further, the Potency result in assay [2], in assay [3], in assay [4], in assay [5], in assay [6] and in assay [11] was “inactive” throughout. In addition, the Potency result in assay [12] and in [13] was “inactive” each time.

As to `c1ccc(Oc2ccccc2)cc1`, the outcome in [1], in [7], in assay [10], in [14], in assay [15] and in [16] was inactive. Also, the compound was classed as inactive in assay [17] and in assay [18]. Moreover, the Potency result in assay [2], in [3], in [4], in assay [5], in assay [6] and in assay [11] was “inactive” throughout. Besides, the Potency entry in assay [12] and in assay [13] was “inactive” in each case.

As for `CC(C)(C#N)c1cc(Cn2cncn2)cc(C(C)(C)C#N)c1`, the compound was called inactive in assay [1], in assay [7], in [14], in [15], in assay [16] and in assay [17]. In addition, the result in [18] was inactive. In addition, the Potency result in [2], in [3], in [4], in assay [5], in assay [6] and in assay [11] was “inactive” throughout. For the same compound, the Potency entry in assay [12] and in assay [13] was “inactive” in each case.

As to `C=CC(C)CCCC(C)(C)O` (stereo unspecified), the compound was classed as inactive in assay [1], in assay [7], in assay [9], in assay [10], in assay [14] and in assay [15]. In addition, the compound was classed as inactive in [16], in [17] and in assay [18]. In addition, the Potency entry in assay [2], in assay [4], in assay [5], in assay [6], in assay [8] and in [11] was “inactive” in each case. Besides, the Potency entry in assay [12] and in assay [13] was “inactive” each time. Also, the Potency in assay [3] is 54.4 µM (active) and inactive.

Consider `CC(=O)OCc1ccccc1`, for which the compound was called inactive in [1], in assay [7], in assay [10], in assay [14], in assay [15] and in [16]. Moreover, the call in assay [17] and in assay [18] was inactive. The Potency result in [2], in assay [3], in assay [4], in assay [5], in assay [6] and in assay [20] was “inactive” in each case. Besides, the Potency result in assay [11], in [12] and in [13] was “inactive” each time. The Potency in [8] is 139 nM (active) and inactive.

In the case of `NCCN1CCNCC1`, the compound was classed as inactive in [1], in assay [7], in assay [9], in assay [10], in assay [14] and in assay [15]. In addition, the result in assay [16], in assay [17] and in assay [18] was inactive. For the same compound, the Potency result in assay [2], in assay [3], in assay [4], in [5], in assay [6] and in [8] was “inactive” each time. For the same compound, the Potency result in [11], in [12] and in [13] was “inactive” in each case.

On to `CC(=O)CC(C)(C)O`, for which the compound was called inactive in [1], in assay [7], in assay [10], in assay [14], in assay [15] and in assay [16]. Further, the call in [17], in assay [18] and in [19] was inactive. Moreover, the Potency entry in assay [2], in [3], in assay [4], in assay [5], in assay [6] and in assay [20] was “inactive” in each case. Also, the Potency result in assay [8], in assay [11], in [12] and in [13] was “inactive” each time.
